Where “and” joins values, the source holds several entries; their conditions need not be identical. Equal entries are not always repeated. Out of some 300,000 compounds screened, about 37,000 (12%) were called active. No stated cut-off is given here; in the data, active means max response mostly above about 13% (no sharp cut-off); inactive means mostly below about 14%. This excerpt belongs to a sample that is enriched for actives.
Experiment: Cycloheximide Counterscreen for Small Molecule Inhibitors of Shiga Toxin; further: read at 38.3 µM for the half of the compounds with a filed dose; 0% is about no effect
Settings: cell reporter, cycloheximide protein synthesis inhibition counterscreen; stronger effect = higher value

Q: With `COc1cc(C2NC(=O)NC(c3ccccc3)=C2C(C)=O)c(Br)cc1OCC(N)=O` (centres undefined) as the compound, how does the max response read?
A: -1.35% (inactive)

Q: With `NC(=O)c1c(Nc2nc3c(F)cccc3s2)sc2c1CCCC2` as the compound, how does the max response read?
A: 17.8% (active)

Q: Which max response does the source give for `CCN(CC(=O)NCC(=O)Nc1cccc(C)c1C)Cc1ccccc1` here?
A: -0.652% (inactive)

Q: Which max response does the source give for `COc1ccc(NC(=O)CN2C(=O)CSC2=O)cc1` here?
A: -1.12% (inactive)

Q: For `COc1ccc(-c2oc(/N=C/N3CCCC3)c(C#N)c2-c2ccc(OC)cc2)cc1`, which max response is on record?
A: -5.61% (inactive)

Q: Which max response does the source give for `COc1cccc(/C=C/c2ccc3ccccc3n2)c1OC(C)=O` here?
A: 28.2% (active)

Q: For `CCOC(=O)N1CCN(Cc2nc(Cc3cccc(C(F)(F)F)c3)no2)CC1`, which max response is on record?
A: 9.29% (inactive)

Q: Which max response does the source give for `Cc1cc(OC(C)C(=O)NC2CC(C)(C)NC(C)(C)C2)c2c(C)cc(=O)oc2c1` (centres undefined) here?
A: 2.41% (inactive)

Q: For `CS(=O)(=O)N1CCc2cc(C(=O)Nc3ccccc3Br)ccc21`, which max response is on record?
A: 30.9% (active)

Q: With `O=C(CS(=O)(=O)c1ccccc1)Nc1ccc(S(=O)(=O)Nc2ccccn2)cc1` as the compound, how does the max response read?
A: -1.21% (inactive)

Q: With `CCN1C(=NCCc2cccnc2)N[C@@H](c2ccccc2)[C@H](C(=O)OC)[C@H]1C` as the compound, how does the max response read?
A: 3.2% (inactive) and 1.95% (inactive)

Q: Which max response does the source give for `Cc1ccc(-c2nc(-c3cccnc3)sc2CC(=O)Nc2ccc(C)c(Cl)c2)cc1` here?
A: 8.82% (inactive)

Q: For `COc1ccc(Cl)cc1NC(=O)c1cccc(N2C(=O)C3CC=CCC3C2=O)c1` (centres undefined), which max response is on record?
A: -2.41% (inactive)

Q: With `Cc1ccc(NC(=O)c2nc[nH]c2C(=O)N[C@@H](CCCCNC(=O)OC(C)(C)C)C(=O)OC(C)(C)C)cc1` as the compound, how does the max response read?
A: -3.36% (inactive)

Q: With `O=C1Nc2ccc([N+](=O)[O-])cc2C1=Nc1cccc(CO)c1` as the compound, how does the max response read?
A: -2.88% (inactive)

Q: Which max response does the source give for `Cc1ccc(-n2c(SCC(=O)N/N=C/C=C/c3ccccc3[N+](=O)[O-])nc3ccccc3c2=O)cc1` here?
A: -7.24% (inactive)

Q: With `CCOc1cc2[nH]c(=O)n(Cc3ccc(C(=O)NCCCN4CCCC4=O)cc3)c(=O)c2cc1OCC` as the compound, how does the max response read?
A: 3.4% (inactive)

Q: For `O=C(Cn1c(=O)sc2ccccc21)Nc1nc2c(s1)CCCC2`, which max response is on record?
A: 3.35% (inactive)

Q: With `CN(C(=O)CN1C(=O)/C(=C/c2ccc(Cl)cc2)SC1=S)C1CCS(=O)(=O)C1` (centres undefined) as the compound, how does the max response read?
A: -10.5% (inactive)

Q: With `C/C(=N\Nc1ncc(Cl)cc1Cl)c1cccs1` as the compound, how does the max response read?
A: 45.9% (active)

Q: Which max response does the source give for `CN1CCN(c2ccc(NC(=O)c3ccc4c(c3)[nH]c(=O)n4Cc3ccc(F)cc3)cc2)CC1` here?
A: -2.44% (inactive)

Q: With `FC(F)(F)c1cnc(Oc2ccccc2-c2nnc(-c3ccc(Cl)cc3)o2)c(Cl)c1` as the compound, how does the max response read?
A: 13.8% (active)

Q: Which max response does the source give for `Cc1ccc(-c2csc(N(Cc3ccco3)C(=O)c3cccs3)n2)cc1` here?
A: 16.7% (active)

Q: For `O=C(COc1ccc2ccccc2c1)N1CCN(C(=O)c2cccs2)CC1`, which max response is on record?
A: -3.04% (inactive)
